Activity calls are given as the source filed them. Calls come from the whole dose curve; as a rule, active = well fitted curve in the direction sought with a large enough effect; inactive = flat fitted curve, though single readings scatter.
assay: Quantitative high throughput screen for delayed death inhibitors of the malarial parasite plastid: Hit Validation with 3D7 at 96 hr using Flow Cytometry; conditions: P. falciparum 3D7 in erythrocytes, SYBR/MitoTracker flow cytometry
Source text: The goal of this screen is to discover new antimalarial compounds that act by inhibiting the development of the apicoplast organelle in the malarial parasite Plasmodium falciparum. Some antibiotics, such as azithromycin and tetracycline, are known to interfere with the apicoplast translational machinery, and have a potent antimalarial effect. […] We developed a cell-based quantitative high throughput screen that leverages this "delayed death" phenotype to enrich for compounds that target the apicoplast. To detect small molecules that cause the delayed death phenotype, erythrocytes infected with firefly luciferase-expressing parasites were incubated with compounds for either one or two generations, corresponding to 48 and 96 hours, respectively. Growth inhibition was detected by a decrease in luciferase activity. Compounds that inhibited parasite growth in the second generation at least five-fold more potently than in the first generation were defined as delayed death inducing. These compounds were selected for confirmatory screening using a flow cytometry based assay. This hit validation assay used the 3D7 cell line and measured at 96 hours. NIH Molecular Libraries Probe Production Network [MLPCN] NIH Chemical Genomics Center [NCGC] MLPCN Grant: R21 NS059500 Assay Provider: David Fidock and Eric Ekland, Columbia University
Test compounds were diluted in 20 microliters of complete media (RPMI 1640 with 0.5% w/v Albumax (GIBCO), 24 mM sodium bicarbonate (Sigma) and 10 ug/mL gentamycin (Gibco)) in clear 384-well plates (Greiner). All liquid handling was conducted using a Bio Tek Precision 2000 pipetting system. Twenty microliters of infected erythrocytes, 0.2% parasitemia (for 48 hour time points) or 0.1% parasitemia (for 96 hour time points) were added to the compound dilutions (1% hematocrit, final concentration; 40 microliters, total culture volume). The assay plates were incubated for 48 hours, or 96 hours, at 37 masculine C in a humidified chamber (Billups- Rothenberg, Del Mar, CA, USA), gassed with 5%CO2/5%O2/ 90%N2. After two generations (96hours), 5 microliters of culture were harvested and transferred to a second 384 well plate for fluorescent staining. Samples were stained with 30 microliters of 2 x SYBR Green I (Invitrogen) and 150nM MitoTracker Deep Red (Invitrogen) diluted in 0.9% NaCl, 0.2% dextrose (Baxter) supplemented with 2.5% Fetal Calf Serum (Gibco) (saline/FCS). Mature erythrocytes lack nuclei and mitochondria, therefore only parasitized erythrocytes retain the SYBR Green I and MitoTracker Deep Red. After 30 minutes at 37 masculine C, the stained cells were diluted in an additional 60 microliters of saline/FCS. The samples were harvested directly from the 384 well plate using a Hypercyt High Capacity Flow Platform (Intellicyt) paired with a C6 Flow Cytometer (Accuri). The flow cytometry files were analyzed using FlowJo software (FlowJo).

Question: For CCOC(=O)c1ccc2c(c1)n(CC)c(/C=C/N(C)c1ccccc1)[n+]2CC, which Potency is on record?
Answer: 0.209 µM (active)

Question: For O=C(Nc1ccccc1N1CCOCC1)c1cccc(S(=O)(=O)N2CCOCC2)c1, which Potency is on record?
Answer: 11 µM (active)

Question: Which Potency does the source give for Clc1ccc(-c2c[n+](Cc3ccc(Cl)cc3Cl)c3n2CCCCC3)cc1 here?
Answer: 0.366 µM (active)

Question: For COc1ccc(C(=O)N2CCN(S(=O)(=O)c3ccc(C)cc3C)CC2)cc1OC, which Potency is on record?
Answer: 45.8 µM (active)

Question: For CC(C)C(=O)NCCSc1c[nH]c2ccccc12, which Potency is on record?
Answer: 16.6 µM (active)

Question: With CCOc1ccc(C(=O)Nc2ccc(N3CCN(C)CC3)cc2)cc1 as the compound, how does the Potency read?
Answer: 16.5 µM (active)

Question: For CCN(CC)C(=O)COc1coc(CN2CCN(c3cccc(Cl)c3)CC2)cc1=O, which Potency is on record?
Answer: 17.2 µM (active)

Question: Which Potency does the source give for CCC(=O)OC1C(N(C)C)CC(C)O[C@H]1O[C@H]1[C@H](C)[C@@H](O[C@H]2CC(OC)[C@@H](O)C(C)O2)[C@H](C)C(=O)O[C@@H](CC)[C@](C)(O)[C@@H](O)[C@H](C)C(=O)[C@@H](C)C[C@]1(C)O (stereo not given in full) here?
Answer: 11.4 µM (active)

Question: For N#Cc1cccc(NC(=O)Cn2c3[n+](c4ccc(C(F)(F)F)cc42)CCCCC3)c1, which Potency is on record?
Answer: 0.96 µM (active)

Question: For COc1cccc(CN2CCN(c3nc4nonc4nc3N3CCCCC3)CC2=O)c1, which Potency is on record?
Answer: 1 µM (active)

Question: Which Potency does the source give for COc1ccc(CNC(=O)C2CCC(CNS(=O)(=O)c3cccc4cccnc34)CC2)cc1 (stereo not given) here?
Answer: 16.5 µM (active)

Question: For Brc1cccc(OCCCCN2CCCCC2)c1, which Potency is on record?
Answer: 22.7 µM (active)

Question: Which Potency does the source give for CC1=Nc2cc(C(=O)N3CCCC3)ccc2Sc2ccc(C)cc21 here?
Answer: 18 µM (active)

Question: For CCOc1ccc(NC(=O)C[n+]2ccc(N(C)C)cc2)cc1, which Potency is on record?
Answer: 0.135 µM (active)

Question: For COc1ccc2c(ccc[n+]2CC(=O)c2ccccc2)c1, which Potency is on record?
Answer: 2.22 µM (active)

Question: Which Potency does the source give for CN(C)S(=O)(=O)c1cc(NC(=O)C2=COCCO2)ccc1Cl here?
Answer: 15.9 µM (active)

Question: Which Potency does the source give for Cc1sc2nc[nH]c(=O)c2c1-c1ccc(Cl)cc1 here?
Answer: 13.8 µM (active)

Question: Which Potency does the source give for CCCc1c(CC)c(=N)c2ccccc2n1C here?
Answer: 0.198 µM (active)

Question: For COc1ccc(Nc2nnc(-c3ccc(C)cc3)c3ccccc23)cc1C(=O)N1CCCCC1, which Potency is on record?
Answer: 20 µM (active)

Question: Which Potency does the source give for Cc1ccc(-n2c(-c3ccc(Cl)cc3)c[n+]3c2CCC3)cc1 here?
Answer: 0.15 µM (active)

Question: Which Potency does the source give for CN(C)c1ccc(CN(C(=O)c2ccccc2Br)C2CCS(=O)(=O)C2)cc1 (stereo not given) here?
Answer: 18.2 µM (active)

Question: For CCCCOc1ccc(N2C(N)=NC(N)=NC23CCCCC3)cc1, which Potency is on record?
Answer: 15.8 µM (active)

Question: Which Potency does the source give for O=C(CSc1ccc(-c2cccnc2)nn1)Nc1ccccc1C(F)(F)F here?
Answer: 4.65 µM (active)

Question: With CC(=O)NC[C@@H]1CN(c2ccc(N3CCOCC3)c(F)c2)C(=O)O1 as the compound, how does the Potency read?
Answer: 22.2 µM (active)

Question: For COc1cc(C(C)=O)ccc1OCC(O)CN1CCN(c2cc(C)cc(C)c2)CC1 (stereo not given), which Potency is on record?
Answer: 13.9 µM (active)

Question: Which Potency does the source give for COc1ccc(NC(=S)N2CCC(Cc3ccccc3)CC2)cc1OC here?
Answer: 26.6 µM (active)

Question: For Cc1ccc(CN2CCC(n3nccc3NC(=O)c3ccccc3C)CC2)o1, which Potency is on record?
Answer: 20.7 µM (active)

Question: Which Potency does the source give for CO[C@@H]1[C@@H](OC2OC(C)C(OC3CC(C)(O)C(OC(=O)CC(C)C)C(C)O3)C(N(C)C)C2O)[C@@H](CC=O)C[C@@H](C)C(=O)/C=C\C2O[C@H]2C[C@@H](C)OC(=O)C[C@H]1OC(C)=O (stereo not given in full) here?
Answer: 0.178 µM (active)

Question: For O=C(c1ccc([N+](=O)[O-])cc1)n1nc(-c2ccccc2)nc1NCc1ccc(F)cc1, which Potency is on record?
Answer: 19.3 µM (active)

Question: For COc1ccccc1N1CCN(CCC(=O)Nc2ccc(F)cc2)CC1, which Potency is on record?
Answer: 15.7 µM (active)

Question: With CCCCN(CCCNC(=O)c1ccc(CS(=O)(=O)c2ccc(OC)cc2)o1)Cc1ccccc1 as the compound, how does the Potency read?
Answer: 4.01 µM (active)

Question: Which Potency does the source give for O=C(NCc1cccnc1)c1ccc(NS(=O)(=O)c2ccccc2)cc1 here?
Answer: 21.4 µM (active)

Question: With COCCNC(=O)c1cccc(OC2CCN(Cc3cccc(SC)c3)CC2)c1 as the compound, how does the Potency read?
Answer: 5.37 µM (active)

Question: Which Potency does the source give for CCCc1cc(=O)oc2cc(OC(C)C(=O)NCc3ccccn3)c(Cl)cc12 (stereo not given) here?
Answer: 3.22 µM (active)

Question: With Cc1c(F)c(N2CCNC(C)C2)cc2c1c(=O)c(C(=O)O)cn2C1CC1 (stereo not given) as the compound, how does the Potency read?
Answer: 0.651 µM (active)

Question: Which Potency does the source give for CCc1nc(SCC(=O)Nc2ccc(N(C)C)cc2)n[nH]1 here?
Answer: 23.9 µM (active)

Question: With CCOc1ccc(S(=O)(=O)Nc2cc(S(=O)(=O)N(CC)CC)ccc2N2CCCC2)cc1 as the compound, how does the Potency read?
Answer: 6.38 µM (active)

Question: Which Potency does the source give for CCCCN(CCCNC(=O)C1CCN(C(=O)c2cc3sccc3n2C)CC1)Cc1ccccc1 here?
Answer: 0.617 µM (active)

Question: Which Potency does the source give for COc1ccc2cc3cc(C(=O)Nc4ccc5c(c4)OCO5)oc3nc2c1 here?
Answer: 11.9 µM (active)

Question: Which Potency does the source give for c1csc(CNc2ncnc3nc[nH]c23)c1 here?
Answer: 23.4 µM (active)

Source: PubChem BioAssay AID624335 (National Center for Advancing Translational Sciences (NCATS), 2012)
